Test results as given in PubChem BioAssay AID1423 (NMMLSC, 2008).
In all, about 220,000 compounds went through this assay and about 750 (0.34%) were called active. This is one part of a sample in which actives are shown more often than they occur. No stated cut-off is given here; in the data, active means response below about 60% or above about 140%; inactive means in between.

Each molecule was assayed against Guanine nucleotide-binding protein G(o) subunit alpha (Homo sapiens) (UniProt P09471) (assay: compounds changing RGS8 association with Galphao – biochemical, multiplexed bead flow cytometry, primary screen (AID 1423;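 further: Galphao activated as the GDP aluminium fluoride complex binding bead-coupled RGS8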)). Settings: at 10 µM, actives lie on both sides.
Guanine nucleotide-binding protein G(o) subunit alpha (Homo sapiens), sequence (P09471 whole entry, looked up): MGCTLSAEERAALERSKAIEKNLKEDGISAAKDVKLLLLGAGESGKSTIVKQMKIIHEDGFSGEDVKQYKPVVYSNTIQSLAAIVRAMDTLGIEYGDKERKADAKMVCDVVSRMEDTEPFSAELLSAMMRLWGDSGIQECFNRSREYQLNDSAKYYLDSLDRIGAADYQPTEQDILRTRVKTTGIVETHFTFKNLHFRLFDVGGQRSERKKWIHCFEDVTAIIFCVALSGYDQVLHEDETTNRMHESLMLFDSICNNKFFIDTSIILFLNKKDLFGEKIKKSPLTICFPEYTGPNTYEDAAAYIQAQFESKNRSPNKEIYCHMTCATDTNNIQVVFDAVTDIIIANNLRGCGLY

Response (percent of control binding), active:
COc1ccc(C(=O)COC(=O)c2ccc3ccccc3n2)cc1 28.9%
CC(=O)Nc1nc(N(C)C)nc(N(C)C)n1 25.1%
O=C1CCC(=O)N(O)CCCCCNC(=O)CCC(=O)N(O)CCCCCNC(=O)CCC(=O)N(O)CCCCCN1 55.9%
Oc1ccc(-c2onc3ccc(Cl)cc23)cc1 144% [activator]
CCN(CC)CCOc1ccc2c(c1)C(=NNC(=O)c1ccccn1)c1cc(OCCN(CC)CC)ccc1-2 154% [activator]
Nc1ccc(C(=O)OCC(=O)NC2CCS(=O)(=O)C2)cc1[N+](=O)[O-] (stereo not given) 6.98%
Cc1cc(C)n(CC(O)CN(c2ccccc2)S(=O)(=O)c2ccc3ccccc3c2)n1 (stereo not given) 15%
O=[N+]([O-])C(=c1ccc2c(c1)N1C3=C(CCCC3)CC3CCCCC31N=2)[N+](=O)[O-] (stereo not given) 43.8%
CC(C)Cc1nc(Nc2ccc(S(=O)(=O)N3CCCC3)cc2)c2nnn(Cc3ccccc3)c2n1 141% [activator]
CN1CCN(C(CNS(=O)(=O)c2cccs2)c2cccnc2)CC1 (stereo not given) 10.6%
COc1ccc(C(=O)NNc2cc(C)nc(NNC(=O)c3ccc(OC)cc3)n2)cc1 54%
CCOc1ccccc1NC(=O)c1cc(S(=O)(=O)N2CCC3(CC2)OCCO3)ccc1F 33%
O=C(OCC1O[C@@H](OC(=O)c2cc(O)c(O)c(O)c2)[C@@H](OC(=O)c2cc(O)c(O)c(O)c2)[C@@H](OC(=O)c2cc(O)c(O)c(O)c2)[C@@H]1OC(=O)c1cc(O)c(O)c(O)c1)c1cc(O)c(O)c(O)c1 (stereo not given in full) 46.9%
Cc1cc2nc(C)n(CCCNC(=O)Nc3ccccc3)c2cc1C 170% [activator]
Cc1ccc(Cn2ccc(NC(=O)c3cc(C(C)C)on3)n2)cc1 55.8%
Cc1ccc(N2C(=O)C3C(c4ccccc4)(C2=O)C3(c2ccccc2)c2ccccc2)cc1 (stereo not given) 23.3%

Response (percent of control binding), inactive:
O=C(CSc1ncn[nH]1)Nc1nsc(-c2ccccc2)n1 79%
CC(=O)NC1C(OCc2ccccc2)OC(COC(C)=O)C(OC(C)=O)C1OC(C)=O (stereo not given) 105%
O=C(CCCl)Nc1ccc(S(=O)(=O)NCc2ccco2)cc1 98.5%
CCC(=O)Nc1nc(OC)cc(OC)n1 100%
Cc1ccc(-n2c(O)c(C=Nc3ccc(S(=O)(=O)Nc4ncccn4)cc3)c3ccccc3c2=O)cc1C 102%
O=C(CCc1ccccc1)Nc1ccc(NC(=O)C2CCCCC2)nc1 105%
O=C(Cn1nnc(N2CCCCC2)n1)c1ccc(Cl)c(Cl)c1 97.6%
Cc1ccccc1OCC(O)CN1CCN(c2ccccn2)CC1 (stereo not given) 99.3%
Cc1ccc(N2C(=O)C3CC3C2=O)cc1 (stereo not given) 101%
Cc1cc(NC(=O)COc2ccc(Cl)cc2Cl)n(CCC#N)n1 99.5%
CONC(=O)c1cc(OCC(F)(F)F)ccc1OCC(F)(F)F 103%
O=C(NNc1c2ccccc2nc2ccccc12)c1cc2ccccc2cc1O 98.1%
NC(=O)C1(N2CCCCC2)CCN(C2CC(=O)N(Cc3ccc(N4CCCC4=O)cc3)C2=O)CC1 (stereo not given) 97.6%
Oc1ccc2ccccc2c1N=Nc1nccs1 99.8%
O=C1C2C3C=CC(C4CC34)C2C(=O)N1c1nccs1 (stereo not given) 101%
COC(=O)Nc1ncc(CN2CCCCC2)s1 111%
Cc1nc2cc(NC(=O)Nc3cccc(F)c3)ccc2n1C 97.9%
COc1ccc(S(=O)(=O)N2CCCCCC2)cc1C(=O)OCC(=O)Nc1cc(C)on1 100%
CCc1ccc(C(=O)OCC(=O)Nc2cccc(S(=O)(=O)NC3=NCCCCC3)c2)cc1 104%
Cc1ccc(N(CC(O)CN2CCCC2)S(=O)(=O)c2ccccc2)cc1 (stereo not given) 97.6%
O=S(=O)(c1ccc(Br)cc1)c1nc(-c2ccccc2)oc1NCc1cccnc1 103%
COc1cc(C2C(C(=O)c3ccc(C)o3)=C(O)C(=O)N2CCc2ccccc2)ccc1O (stereo not given) 101%
Cc1cc(C)cc(N(C(C)C(=O)Nc2c(C)n(C)n(-c3ccccc3)c2=O)S(C)(=O)=O)c1 (stereo not given) 104%
COc1ccc(-c2onc(C)c2-c2ccc3c(c2)OCCO3)c(O)c1 101%
O=C(C1CC1)N1N=C2CCCCC2C1(O)C(F)(F)F (stereo not given) 100%
Cn1nc(-c2ccccc2)c(CO)c1Sc1ccccc1 95.1%
Cc1nc(Nc2ccc(S(=O)(=O)N3CCCC3)cc2)c2nnn(Cc3ccccc3)c2n1 101%
COc1cc(CCC(=O)OCC(=O)Nc2cccc(S(N)(=O)=O)c2)cc(OC)c1OC 95.2%
O=C(Cc1c[nH]c2ccccc12)OCCOC(=O)Cc1c[nH]c2ccccc12 101%
O=C(COC(=O)CC1CC2CCC1C2)NC(=O)NC1CCCC1 (stereo not given) 102%
COc1ccc(N2C(=O)CNC2=S)cc1 102%
O=C(COc1ccccc1)N1CCc2ccccc2C1 101%
CCc1cc(C(=O)c2ccc(OC)cc2)c(NC(=O)CN2CCN(C)CC2)s1 107%
CCn1c(CNS(=O)(=O)c2ccc(Cl)cc2)n[nH]c1=S 100%
CCOC(=O)C1=C(C)NC(=O)N(C(C)=O)C1c1ccc(Cl)cc1 (stereo not given) 103%
NS(=O)(=O)c1ccc(CCNC(=O)CCCn2c(SCC(=O)N3CCCC3)nc3ccsc3c2=O)cc1 103%
O=S(=O)(c1ccccc1)N(CC(O)CN1CCCCC1)c1ccccc1 (stereo not given) 101%
CN(C)S(=O)(=O)c1cccc(-c2nn(-c3ccccc3)cc2/C=C2\SC(=S)N(CC(=O)O)C2=O)c1 99.8%
COC(=O)c1cc(NC(=O)C2C3C=CC(C3)C2C(=O)O)cc(C(=O)OC)c1 (stereo not given) 100%
N#Cc1nc(-c2ccc(OCc3ccccc3)cc2)oc1NCCCN1CCOCC1 99.9%
COc1ccc(CC(=O)N/N=C(\C)c2ccccn2)cc1 72.6%
COc1cc(OC)nc(NC(=O)CCl)n1 100%
Cc1ccc(C)c(NC(=O)c2ccc(OC(=O)c3ccco3)cc2)c1 102%
Cc1ccccc1Cn1nc(C)c(NC(=O)C(F)(F)F)c1C 106%
O=C(N/N=C/c1cccc([N+](=O)[O-])c1)c1ccncc1 99.5%
CN(C)S(=O)(=O)c1cccc(NC(=O)COC(=O)/C=C/c2cccs2)c1 102%
Cc1ccc(C(=O)NCC(=O)O)s1 102%
CCc1nnc(NC(=O)CCCSc2nc3ccccc3[nH]2)s1 101%
CC(=O)Nc1ccc(N2C(=O)CCC2=O)cc1C 100%
Cc1ccc(C(=O)N/C(=C/c2cccs2)C(=O)NCC2CCCO2)cc1 (stereo not given) 103%
C=CCOC(=O)C1=C(C)N=C2SCCC(=O)N2C1/C=C/c1ccccc1OC (stereo not given) 92.4%
CC(C)(C)CN1C(=O)C(=O)NC[C@H]1Cc1cccc2ccccc12 96.5%
CS(=O)(=O)N(Cc1ccccc1)c1ccc(C(=O)NN=C2CCCCCC2)cc1 103%
OC(c1ccccc1)c1nccn1Cc1ccccc1 (stereo not given) 97.5%
O=C(CSc1ccccc1)Nc1ccc(C(=O)Nc2cccc(O)c2)cc1 109%
Cn1c(=NC(=O)C2CC2)sc2cc(F)cc(F)c21 96.6%
O=C(Cn1nnc(-c2ccccc2)n1)N/N=C/c1ccc(-c2ccc(Cl)cc2)o1 101%
CCOc1ccccc1NC(=O)CCN1CCN(S(=O)(=O)c2ccc(OC)cc2)CC1 99.6%
Cc1c(C(=O)Nc2cccc(-c3nnc4n3CCCCC4)c2)oc2ccccc12 101%
O=C(CN1CCCCCC1)N1c2ccccc2Sc2ccc(C(F)(F)F)cc21 107%
Cc1nnc(-c2ccc(Oc3ccc(C)c(C)c3)c([N+](=O)[O-])c2)o1 99.2%
Cc1c(C(=O)Nc2ccccc2Cl)oc2ccc(S(=O)(=O)N3CCC4(CC3)OCCO4)cc12 105%
Cc1onc(-c2ccc(Cl)cc2)c1-c1ccnn1S(=O)(=O)c1ccc(Cl)cc1 98.9%
COc1cc(C(=O)NCc2ccc(-n3cccc3)cc2)cc(OC)c1OC 103%
Cc1ccc(/C=N/NC(=O)CSc2ccccn2)o1 101%
O=C(O)c1ccc2c3c(cccc13)C(=O)N(OS(=O)(=O)c1ccccc1)C2=O 98.5%
N/C(=N\S(=O)(=O)c1ccc(Cl)cc1)N1CCOCC1 98.4%
CCOC(=O)N1CCN(C(=O)COc2ccc(Cl)cc2C)CC1 101%
CC(=O)c1c(C)[nH]c(C(=O)OCC(=O)Nc2sc3c(c2C#N)CCCC3)c1C 101%
COc1cc(/C=C/C(=O)N2c3ccccc3Sc3ccc(C(F)(F)F)cc32)cc(OC)c1OC 101%
CC(=O)n1cc([C@@H]2C=C(C(=O)N3CCN(Cc4ccc5c(c4)OCO5)CC3)O[C@H](OCc3ccc(CO)cc3)C2)c2ccccc21 102%
CCOc1cc(NC(=O)c2ccccn2)c(OCC)cc1NC(=O)c1ccc(OC)cc1 103%
Cc1ccc(S(=O)(=O)CC(=O)Nc2c(C)n(C)n(-c3ccccc3)c2=O)cc1 97.4%
O=C(Cc1ccccc1)NCC1OCCc2ccccc21 (stereo not given) 100%
CCOc1cc2[nH]c(=S)n(CCN3CCCCC3C)c(=O)c2cc1OCC (stereo not given) 111%
CC1CC(C)(C)n2c(O)c(N=NC(N)=S)c3cccc1c32 (stereo not given) 100%
O=Cc1ccc(OCc2cn3ccccc3n2)cc1 101%
Cc1noc(C)c1S(=O)(=O)N(C)Cc1ccccc1 98%
N=C1C(=O)OCC1c1ccccc1NC(=O)CN1CCCCC1 (stereo not given) 100%
